# Reference: ChEMBL document CHEMBL4513216, “Probing the Open Global Health Chemical Diversity Library for Multistage-Active Starting Points for Next-Generation Antimalarials” (ACS Infect Dis, 2020)
# Among all 69,000 compounds or so, about 8,600 (12%) showed an effect of 50% or more. The sample as a whole holds a higher share of strong results than the screen did.
# System: Plasmodium berghei
# Assay: Screen against P. berghei liver stage (PbLuc), transformed with Luciferase, at 10uM
# Type: functional, HepG2
# Conditions: tested at 10 uM
row,Structure (SMILES),INHIBITION [%]
1,CN(Cc1ccco1)[C@@H]1CN(Cc2cccnc2)C[C@@H]2CCCO[C@@H]21,30.4
2,Cc1oc(C)c(C(=O)NCc2cccnc2)c1C,-8.75
3,O=C(C1CC1)N1CCc2c(ncnc2NCCc2nc3c(s2)CCC3)C1,52.2
4,CCN1CC2(CC1=O)CN(Cc1ccco1)CCN(C(=O)C(C)C)C2 (centres undefined),57.4
5,CCc1noc(CNc2ccc(F)cc2OCC2CC2)n1,-29.9
6,Cc1ncc(-c2ccnc(SCCN)n2)c(-c2ccco2)n1,42.6
7,Cc1nc(C)n(CC2CCCCN2Cc2cnc(C)s2)n1 (centres undefined),30.6
8,CCCN(C1CCc2ccccc2C1)S(C)(=O)=O (centres undefined),2.97
9,CN1CCC2(CC1)CN(C(=O)c1onc3ccccc13)CCCN2C,24.2
10,O=C1N(Cc2cccc(F)c2)CCC12CCN(c1ccccn1)CC2,-15.9
11,CN(C)C[C@H]1OC[C@@H]2CCN(C(=O)c3cccn3C)C[C@@H]21,4.2
12,Cn1cnc2c(-c3ccccc3)nc(C3CCNCC3)cc21,38.5
13,COCCn1ccc(NC(=O)Nc2cccnc2)n1,25.3
14,CC(=O)Nc1ccc2nc(CN(C)Cc3snnc3C)ccc2c1,11.4
15,N#Cc1cccc(CS(=O)(=O)NCCC(O)c2ccccc2)c1 (centres undefined),24.5
16,O=C(NCCNc1cnccn1)N1CCCCCC1,47
17,O=C(Nc1cnccn1)[C@H]1CC[C@@H]2[C@@H](CCN2Cc2ccccn2)O1,-5.08
18,Cc1ccc(CN2CC3(CCNCC3)CCC2=O)c(F)c1F,71.1
19,CCOc1ccccc1C(C(=O)O)N(C)CC1CCOCC1 (centres undefined),41.3
20,COc1ccc2c(c1)NC(C1CCN(C(=O)C3CC3)CC1)NS2(=O)=O (centres undefined),-30.9
21,O=C(NC[C@]12COC[C@H]1CN(C1CCOCC1)C2)c1ccco1,38.7
22,O=C(Cc1ccsc1)N1C[C@@H]2OCCN(CC3CC3)[C@@H]2C1,31.4
23,CCN1CCCCC1C(=O)N1CCC(OC2CCCC2)CC1 (centres undefined),10.2
24,CC(=O)Nc1ncc(S(=O)(=O)Nc2ccc(F)cc2)s1,-6.32
25,Cc1nc(CN2CCN(C(=O)CC(C)(C)c3ccccc3)CC2)no1,-73.6
26,CCC(=O)c1ccc(OCC(=O)NC(C)c2nnn[nH]2)cc1 (centres undefined),-47.9

row,Structure (SMILES),INHIBITION [%]
1,CCCc1ccc(S(=O)(=O)NCCNC(=O)c2ccoc2)cc1,5.05
2,O=C(O)CCn1ccc(=O)c2ccccc21,35.1
3,O=C(CN1CCS(=O)(=O)CC1)NC1CCCOc2ccccc21 (centres undefined),63.6
4,CCc1ccccc1NC(=O)c1cccc(N(C)S(C)(=O)=O)c1C,-15.3
5,CCn1cc(C2CCN(Cc3ccnc(N(C)C)c3)CC2)cn1,66.7
6,O=C(CO)N1CCc2onc(Cn3cccn3)c2C1,51.2
7,Cc1nccn1C1CCCN(C(=O)c2ccc3c(c2)CCC3)C1 (centres undefined),-0.96
8,Cc1ccsc1C(=O)N1CCN(Cc2cscn2)CC1,-6.14
9,Cc1cc(C)n(CC2CCCN2C(=O)CCNc2ncccn2)n1 (centres undefined),-9.4
10,CS(=O)(=O)c1cn[nH]c1C1CCCN(C(=O)Cn2cccn2)C1 (centres undefined),2.71
11,CC(C)c1nnsc1CN1CCc2[nH]nc(-c3ccc(F)c(F)c3)c2C1,70.4
12,CC1CCN(C(=O)c2occc2COc2cccc(C#N)c2)CC1,-122
13,COc1cc(CN2C[C@@H]3CNC(=O)[C@H](C)[C@@H]3C2)cc(OC)c1,-24.5
14,Cc1cnc(N2CCO[C@@H]3CC(COCc4cccnc4)C[C@H]32)nc1 (some centres undefined),45.4
15,COC(=O)c1cccn1C1CCN(Cc2cccc(C(N)=O)c2)CC1,45.1
16,Cc1nc(CC2CCCN(Cc3nc4ccccc4c(=O)[nH]3)C2)no1 (centres undefined),45.2
17,Cc1ccc(C(=O)Nc2c(C(=O)N(C)C)nn(C)c2C)cc1C,35
18,COc1ccc(OC)c2c(C)cc(N(C)CCCO)nc12,51.1
19,Cc1cc(F)ccc1N1CCC(N2C[C@@H](C)[C@@](C)(O)C2)CC1,54.4
20,CCNC(=O)[C@@H]1C[C@@H](N)CN1C(=O)c1[nH]c2ccccc2c1CC,11.5
21,CC(C)NC(=O)C[C@@H]1CCNC[C@@H]1Cc1cc(-c2ccccc2)on1,59.8
22,COc1ccc(-c2cc3cccn(CC(=O)N4CCOCC4)c-3n2)cc1,-23.4
23,COc1cc2cc(C(=O)O)n(C)c2c(OC)c1OC,-9.48
24,CC(=O)N1CC(=O)N(c2ccccc2)CC12CCN(Cc1ccoc1)C2 (centres undefined),38.3
25,FC(F)(F)COCCN1CCN(c2ccc3nncn3n2)CC1,38.8
26,CCCc1nc(CNCC2CCCN2c2cccnn2)cs1 (centres undefined),48.2

row,Structure (SMILES),INHIBITION [%]
1,CC(CNC(=O)c1cccc(C#N)c1)N1CCc2ccccc21 (centres undefined),-8.51
2,CCOCc1ccccc1NC(=O)NCC(C)(O)c1ccsc1 (centres undefined),11
3,Cc1cc(C)n(C2CCCN(C(=O)Cc3cccc(F)c3)C2)n1 (centres undefined),19.4
4,CN(C)c1ncccc1C(=O)N1CCc2c(ncn2C2CC2)C1,-10.785
5,Cc1cc(SCC(N)=O)nc(-c2cccc(F)c2)n1,3.58
6,COc1ccc(CCC(=O)N2CCCC(n3cncn3)C2)cc1 (centres undefined),-7.35
7,CN(CC(N)=O)C(=O)c1cc(Cl)c(Cl)n1C,8.4
8,Cc1ccc(C(C)N(C)Cc2nc3c(cnn3C)c(=O)[nH]2)s1 (centres undefined),-30.38
9,CN1CCN(C(=O)NC2CC2)Cc2cccnc21,0.547
10,c1cc(CN2CCC(c3nnc4n3CCCCC4)CC2)c2c(c1)OCO2,29.7
11,O=C(CCc1ccsc1)NS(=O)(=O)Cc1ccon1,55.4
12,Cc1cc(C(F)(F)F)cc(N2C[C@@H](CN3CCOCC3)[C@@H](CO)C2)n1,53.2
13,CC(C)c1noc(CCCC(=O)NCC2CCS(=O)(=O)C2)n1 (centres undefined),21.6
14,COc1ccc2cc(CN(C)CCN3CCCCC3=O)c(=O)[nH]c2c1,-15.1
15,COc1cc(N2CCC3(CCN(Cc4csc(C)n4)C3=O)C2)ncn1 (centres undefined),90.1
16,CC(=O)N1CCCC(Cc2cnc(-n3ccnc3)cn2)C1 (centres undefined),-33.4
17,COc1ccc(Cl)cc1NCCC(=O)NCCNc1cnccn1,14.4
18,CN(Cc1cccnc1)Cc1cncc2c1CCN(c1ccccn1)C2,51.2
19,CN(C)CCN1C(=O)CCC12CCN(Cc1cccs1)CC2,29.7
20,N[C@@H]1c2ccccc2C2(CCN(c3cnc4ccccc4n3)CC2)[C@H]1O,44.9
21,Cc1nn(C)cc1C1=NS(=O)(=O)N(C)C(C(=O)Nc2ccc(Br)cc2)=C1,82.4
22,CN(C)c1ccccc1CN1CCC(N2CCCC2=O)CC1,25.2
23,CC(C)NC(=O)C1CN(C(=O)Nc2ccc(F)cc2)CC12CCOCC2 (centres undefined),14.8
24,Cc1cc(C)n(CC(C)NC(=O)NCc2c(C)cc(C)[nH]c2=O)n1 (centres undefined),50.8
25,Cc1cccc(-n2c(C)cc(C(=O)NS(C)(=O)=O)c2C)c1,9.14
26,Cc1noc(CCCc2nc(C3CCOC3)no2)n1 (centres undefined),5.87

row,Structure (SMILES),INHIBITION [%]
1,CN(Cc1nnc(-c2ccco2)o1)C(C(N)=O)c1cccc(F)c1 (centres undefined),61.5
2,CC(C)c1nc(CN2CCN(CC(O)c3ccccc3)CC2)no1 (centres undefined),21.5
3,Cn1cncc1CN1CCc2nc3sccc3c(=O)n2CC1,-9.08
4,N#CCCCOc1cccnc1NC(=O)CCC1CCCC1,-12.1
5,O=C(c1ccncc1)N1CCOC2(COCCN(c3cncnc3)C2)C1 (centres undefined),37.8
6,CN(Cc1ccncc1)C1COC2(CCN(Cc3nccn3C)CC2)C1 (centres undefined),73
7,COCC1CC2(CCN(Cc3cnn(C)c3)CC2)CN1c1ncccn1 (centres undefined),18.5
8,CSCc1cccc(S(=O)(=O)N2CCCCCC2)c1,2.69
9,CC(=O)N1CCc2c(nc(N(C)C)nc2NC(C)Cc2cccs2)C1 (centres undefined),78.6
10,Cc1cccc(C2(NC(=O)CCN3C(=O)CCC3=O)CCCC2)c1,28.7
11,OC1(Cn2ccnc2)CCN(C[C@]2(O)CCCN3CCCC[C@@H]32)CC1,28.8
12,CNc1ncc(CN(C)c2ncnc3onc(C)c23)cn1,62.9
13,c1cncc(C[C@H]2[C@H](N3CCOCC3)CCN2Cc2nccs2)c1,8.85
14,CCS(=O)(=O)N(C)C1CCN(C(=O)c2ccc(Cl)cc2)CC1,47.4
15,Cc1nn(CCO)cc1CN1CCC(N2CCC(O)CC2)CC1,50.5
16,CCNC(=O)c1ccc2c(c1)nc1n2CCN(Cc2ccco2)C1,-9.48
17,CN(C(=O)CNc1ccc(C#N)cc1)C1CCCCC1,-87.7
18,Cc1cc(C)n(CC2CN(CCOc3cccc(C#N)c3)CCO2)n1 (centres undefined),20.6
19,O=C(Cc1ccccn1)N1CCN(CC2CC2)c2ncccc2C1,24.5
20,Cn1cc(CN2C[C@@H]3COC[C@]3(COCC3CC3)C2)cn1,33.1
21,CN(C)C(=O)CO[C@H]1CO[C@@]2(CCN(Cc3ccsc3)C2)C1,24
22,Cc1cc(C(=O)NCC(Cc2cccc(F)c2)N2CCCCC2=O)no1 (centres undefined),34.9
23,COc1ccc(CNC(=O)c2ccoc2CN2CCNC(=O)C2)cc1,29.3
24,Cc1cc(CNC(C)Cn2cncn2)ccc1Br (centres undefined),41.4
25,COCc1noc(CNc2nc(C3CCCC3)nc3c2CCNCC3)n1,-52.2
26,CC(=O)N1CCOCC(Cc2ccc3c(ccn3C)c2)C1 (centres undefined),-20.265
